Records with an inconclusive call do not appear. The source made the active and inactive calls. Unless noted, calls follow the shape of the dose curve; as a rule, active = well fitted curve in the direction sought with a large enough effect; inconclusive = small, poorly fitted or top-dose-only effect, or another doubt; inactive = no such curve, though single readings can be large; an effect the other way counts as inactive or inconclusive.

The nature of experiment [1]: qHTS Assay for Lipid Storage Modulators (AID 1519; calls by dose curve; as to activity change, negative = inhibition: % is scaled to controls: 0 for no effect and ±100 for the full control effect). As to conditions: Drosophila S3 cells, BODIPY lipid droplet/cell ratio, laser cytometry, cells loaded with oleic acid; for activity change, negative = inhibition: at 57.5 µM (top of the series). The method in brief: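 Cells seeded at 5,000 per well were treated with compounds over a concentration series and loaded with oleic acid (400 uM, as added). Lipid droplet fluorescence (488 nm excitation, 500-530 nm channel) was read by laser-scanning cytometry and normalized to 20 uM Triacsin C.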
(In general: Quantitative high-throughput screening tests each substance at several concentrations.)

Experiment [2] deals with DNA repair nuclease/redox regulator APEX1 (Homo sapiens) (UniProt P27695). The experiment is described as follows: qHTS Validation Assay for Inhibitors of the Human Apurinic/apyrimidinic Endonuclease 1 (APE1) (AID 1705;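 also: TAMRA fluorescence gain over two minutes as APE1 cuts a quenched THF abasic duplex; % is scaled to controls: 0 for no effect and ±100 for the full control effect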). Conditions: purified APE1 endonuclease activity, fluorescence, titration; series mostly up to 57.1 µM. The gist of the method: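 qHTS, 1536-well. APE1 + cpd 15 min RT → 50 nM TAMRA/BHQ-2 THF-abasic dsDNA substrate → kinetic fluorescence, 3 reads/60 s; delta(read3−read1) = reaction progress. No-enzyme buffer = negative control.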

Experiment [3] is described as follows: Counterscreen for APE1 Inhibitors: Fluorescent Dye Displacement Validation Assay (AID 1707).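 Also: plate controls were ThO with dsDNA and no compound for no effect and ThO without dsDNA for full effect.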 Conditions: fluorescent dye displacement from DNA; series mostly up to 57.1 µM. The gist of the method:
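Reaction mixture of 250 nM Thiazole Orange and 50 nM double-stranded abasic-site DNA was dispensed, compounds were pin-transferred, and fluorescence was read at endpoint (480 nm ex, 540 nm em). Reduced fluorescence indicated dye displacement by DNA binding.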
(In general: The purpose of a counterscreen is to sort out artefacts and off-target activity.)

The target in experiment [4] is Endonuclease 4 (Escherichia coli (strain K12)) (UniProt P0A6C1). The experiment is described as follows: Counterscreen for APE1 Inhibitors: qHTS Validation Assay for Inhibitors of Endonuclease IV (AID 1708). Also: % is scaled to controls: 0 for no effect and ±100 for the full control effect. Conditions: E. coli endonuclease IV, DNA cleavage fluorescence; series mostly up to 57.1 µM. The gist of the method:
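Read-out: fluorescence rise (ex 525/em 598 nm) from incision of a TAMRA/BHQ-2 double-stranded THF abasic-site substrate (50 nM), measured kinetically; third-minus-first read difference gave reaction progress. Enzyme 2 nM.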

The nature of experiment [5]: qHTS for differential inhibitors of proliferation of Plasmodium falciparum line 7G8 (AID 1815).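 Also: potency is read from the fitted curve at half-maximal effect; parasite growth measured after three days of incubation.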 As to conditions: Plasmodium falciparum 7G8 proliferation inhibition; series mostly up to 28.7 µM.
Experiment [6] in a line: qHTS for differential inhibitors of proliferation of Plasmodium falciparum line GB4 (AID 1816).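 Also: potency is read from the fitted curve at half-maximal effect; parasite growth measured after 72 h incubation.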 As to conditions: Potency: Plasmodium falciparum GB4 proliferation inhibition; series mostly up to 28.7 µM.
Experiment [7] can be described thus: qHTS for differential inhibitors of proliferation of Plasmodium falciparum line 3D7 (AID 1876). Also: potency is read from the fitted curve at half-maximal effect. Conditions: P. falciparum 3D7 proliferation inhibition; series mostly up to 28.7 µM.
A short description of experiment [8]: qHTS for differential inhibitors of proliferation of Plasmodium falciparum line D10 (AID 1877).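 Also: parasites grown with compound for 72 h before DNA staining.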 Also: potency is read from the fitted curve at half-maximal effect.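 As to activity change, negative = inhibition: plate controls were vehicle wells for no effect and reference inhibitor wells for full effect.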 As to conditions: series mostly up to 28.7 µM.
The nature of experiment [9]: qHTS for differential inhibitors of proliferation of Plasmodium falciparum line Dd2 (AID 1882). Also: nearly all actives have a fitted effect of over 65% in size. Also: potency is read from the fitted curve at half-maximal effect.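 As to activity change, negative = inhibition: compound exposure of 72 h on infected erythrocytes; plate controls were DMSO vehicle for no effect and 0.29 µM artemisinin for full effect.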 Conditions: Potency: Plasmodium falciparum Dd2 proliferation inhibition; series mostly up to 28.7 µM. The method in brief:
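RBC culture, 0.3% parasitemia / 2.5% Hct final; cpd added by pin tool in DMSO; 72 h, 37 C, 5% CO2; lysis buffer + SYBR Green I, o/n RT dark; FI 485/535; norm. to artemisinin 0.29 uM and DMSO.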

Experiment [10] is described as follows: qHTS for differential inhibitors of proliferation of Plasmodium falciparum line W2 (AID 1883).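 Also: parasites grown with compound for 72 h before lysis and staining.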 Also: potency is read from the fitted curve at half-maximal effect.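 As to activity change, negative = inhibition: 0% = vehicle wells and -100% = control inhibitor wells.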 Conditions: Potency: Plasmodium falciparum W2 proliferation inhibition; series mostly up to 28.7 µM.
A short description of experiment [11]: qHTS for differential inhibitors of proliferation of Plasmodium falciparum line HB3 (AID 1886).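 Also: parasites grown with compound for 72 h before SYBR Green readout.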 Also: potency is read from the fitted curve at half-maximal effect.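 As to activity change, negative = inhibition: plate controls were vehicle for no effect and reference inhibitor for full effect.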 As to conditions: Potency: Plasmodium falciparum HB3 proliferation inhibition; series mostly up to 28.7 µM.
In experiment [12] the target is Ferritin light chain (Equus caballus) (UniProt P02791). In words: qHTS Validation Assay for Identification of Novel General Anesthetics (AID 2323). Also: % is scaled to controls: 0 for no effect and ±100 for the full control effect. Conditions: horse apoferritin, anesthetic-site fluorescent probe displacement; series mostly up to 76.9 µM. The method in brief:
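Fluorescence at 535 nm (excitation 380 nm) reported loss of 1-AMA binding to horse-spleen apoferritin (10 uM) in PBS with 50% saturated 1-aminoanthracene, after 10 min room-temperature incubation with compound; values from Hill fits of normalized response.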

Experiment [13] deals with ATP-dependent DNA helicase Q1 (Homo sapiens) (UniProt P46063). In words: qHTS Validation Assay for Inhibitors of RecQ-Like Dna Helicase 1 (RECQ1) (AID 2353).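 Also: plate controls were DMSO vehicle for no effect and enzyme-free control for full effect.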 As to conditions: recombinant RECQ1 helicase DNA unwinding assay; series mostly up to 25.6 µM. The method in brief: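 RECQ1T1 50 nM; forked duplex (20 bp + 30-nt ss tails) 200 nM, ATP 2 mM final; pH 8.0, 2 mM MgCl2, 2.5 ug/ml poly(dI-dC); 15 min compound preincubation; discontinuous kinetic read over 2 h at RT.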

The nature of experiment [14]: Validation screen for small molecules that induce DNA re-replication in MCF 10A normal breast cells (AID 463097). Also: 0% is about no effect; nearly all actives have a fitted effect of over 60% in size. Conditions: MCF 10A cells, DNA re-replication phenotype imaging; series mostly up to 46.1 µM. The gist of the method:
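Image-based qHTS: normal breast cells are incubated with compound for 48 hr, stained with Hoechst, and scanned for total nuclear fluorescence. Compounds raising the fraction of nuclei with elevated DNA content count as re-replication inducers.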

A short description of experiment [15]: Quantitative high throughput screen for delayed death inhibitors of the malarial parasite plastid, 96 hour incubation (AID 488745). Also: nearly all actives have a fitted effect of over 70% in size. Also: potency is read from the fitted curve at half-maximal effect. As to conditions: Plasmodium falciparum growth; series mostly up to 28.7 µM. The gist of the method:
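Luciferase-expressing P. falciparum, infected RBCs 2% Hct/0.1% parasitemia (final); 96 h cpd exposure, 37 C, 5% CO2; RPMI 1640 + 0.5% Albumax, bicarbonate, gentamycin. Readout: luminescence loss = growth inhibition.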

Experiment [16] is described as follows: Quantitative high throughput screen for delayed death inhibitors of the malarial parasite plastid, 48 hour incubation (AID 488752). Also: nearly all actives have a fitted effect of over 65% in size. Also: potency is read from the fitted curve at half-maximal effect. As to conditions: Plasmodium falciparum growth; series mostly up to 28.7 µM. The gist of the method: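 Luciferase-expressing P. falciparum in RBCs, 2% Hct, 0.1% parasitemia final; RPMI 1640 + 0.5% Albumax; 48 h, 37 C, 5% CO2; luminescence readout, signal drop = growth inhibition.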

For experiment [17], the target named is M-phase phosphoprotein 8 (Homo sapiens) (UniProt Q99549). In words: qHTS Validation Assay for Inhibitors for MPP8 Chromodomain Interactions with Methylated Histone Tails (AID 488949).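 Also: 50 nM MPP8 with 50 nM peptide preformed then compounds added for 30 min; AlphaScreen signal from MPP8 chromodomain bound to biotinylated H3K9me3 peptide; top concentration of the series differs between compounds; % is scaled to controls: 0 for no effect and ±100 for the full control effect; nearly all actives have a fitted effect of over 55% in size.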 Conditions: AlphaScreen MPP8 binding to H3K9me3 peptide; series mostly up to 114 µM. The gist of the method:
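50 nM MPP8 + 50 nM b-H3K9me3 peptide, PBS pH 7.4/0.01% Tween-20, 30 min RT; + cpd 30 min RT; + AlphaScreen donor/Ni-chelate acceptor beads 10 ug/mL final, 30 min dark; luminescence read.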

The target of experiment [18] is Transient receptor potential cation channel subfamily V member 1 (Homo sapiens) (UniProt Q8NER1). In words: HTS Assay for Compounds that Act as Enhancers of the Vanilloid Receptor 1 (AID 488979). Also: 0% is about no effect. As to conditions: TRPV1-expressing cells, enhancer of channel activity, stimulated with capsaicin at EC20; series mostly up to 41.7 µM. The gist of the method: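 TRPV1 cells loaded with Fluo-8 calcium dye; compound added and Ca2+ signal (ex 480/em 520 nm) followed 3 min, then capsaicin at EC20 added and read 2 more min to detect enhancement.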

Experiment [19] deals with Thyrotropin-releasing hormone receptor (Homo sapiens) (UniProt P34981). The experiment is described as follows: qHTS for Small Molecule Agonists and Allosteric Enhancers of Human TRH Receptor: Validation Screen for Agonists (AID 493127;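 active = calcium activation more than 3 SD above the typical response in the agonist read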;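 also: intracellular calcium rise by fluo-8 fluorescence before TRH EC20 addition; 0% is about no effect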). Conditions: TRH receptor agonist cell assay; at 2 µM; stronger effect = higher value. The method in brief:
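Read-out: intracellular calcium release measured kinetically by FDSS (fluo-8, ex 480/em 530 nm), 1 reading/s after a 10-cycle baseline. TRHR cells, 2000/well, cultured 18 h at 33.5C, dye-loaded at room temp. Compound-evoked positive calcium signal flags agonists.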

In experiment [20] the target is Galactokinase (Homo sapiens) (UniProt P51570). In words: qHTS Validation Assay for Inhibitors of Human Galactokinase (GALK) (AID 493189). Also: 0% is about no effect. As to conditions: purified human GALK enzyme activity, qHTS 7-point titration; series mostly up to 57.5 µM. The method in brief:
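5 nM GALK / 100 uM galactose / 35 uM ATP, 20 mM HEPES pH8.0, 5 mM MgCl2, 60 mM NaCl, 1 mM DTT, 0.01% BSA (final). RT 1 h; Kinase-Glo Plus luminescence.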

Experiment [21] can be described thus: Validation screen for small molecules that induce DNA re-replication in SW480 colon adenocarcinoma cells (AID 504364). Also: 0% is about no effect. As to conditions: DNA re-replication phenotype (high-content imaging); series mostly up to 46.1 µM. The method in brief:
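Read-out: total Hoechst intensity of nuclei by fluorescence scanning imager; hits raise the fraction of nuclei with elevated DNA content. Cells received compound for 48 hr at 37 C before a 40 min stain.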

Experiment [22] has as its target Voltage-gated inwardly rectifying potassium channel KCNH2 (Homo sapiens) (UniProt Q12809). The experiment is described as follows: qHTS Assay for Small Molecule Inhibitors of the Human hERG Channel Activity (AID 588834).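 Also: top concentration of the series differs between compounds; % is scaled to controls: 0 for no effect and ±100 for the full control effect; lower thallium flux fluorescence means stronger hERG block; nearly all actives have a fitted effect of over 50% in size.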 As to conditions: U2OS BacMam hERG, FluxOR thallium flux fluorescence; series mostly up to 46.1 µM. The method in brief: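 Step 1: BacMam hERG transduction of U2OS, 4 hrs RT. Step 2: overnight 37 °C, plate 2000 cells/well, 4 hr. Step 3: FluxOR load, compound 10 min, stimulate, read fluorescence.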

Experiment [23] deals with RecQ-like DNA helicase BLM (Homo sapiens) (UniProt P54132). The experiment is described as follows: qHTS Validation Assay for Inhibitors of Bloom's syndrome helicase (BLM) (AID 2364).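 Also: plate controls were DMSO vehicle for no effect and enzyme-free control for full effect.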 Conditions: BLM helicase DNA unwinding, fluorescence, in vitro; series mostly up to 57.1 µM. The gist of the method: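 50 nM BLM preincubated 15 min at room temperature with compound in pH 8.0 Tris buffer containing 2.5 ug/ml poly(dI-dC); started with 200 nM TAMRA/BHQ-2 forked duplex and 2 mM ATP (final). Unwinding read as TAMRA fluorescence increase, two reads 2 h apart.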

For experiment [24], the target named is Thyrotropin receptor (Homo sapiens) (UniProt P16473). In words: qHTS Assay for Antagonists of the Thyroid Stimulating Hormone Receptor (AID 488980). Also: 0% is about no effect. Conditions: TSHR-expressing cells, cAMP antagonist read-out; series mostly up to 57.5 µM. The method in brief:
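Readout is cAMP by HTRF competition between cellular cAMP and cAMP-d2 for a cryptate-labelled antibody. Antagonism was assessed in TSHR-transfected HEK293 cells stimulated with 4 nM TSH (EC80, final) in the presence of RO 20-1724.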

Where [25] appears, read: measured here: cell count channel max response.
The mark [26] stands for this setting: measured here: lipid channel max response.

Sequence of Galactokinase (Homo sapiens) (P51570 whole entry, looked up): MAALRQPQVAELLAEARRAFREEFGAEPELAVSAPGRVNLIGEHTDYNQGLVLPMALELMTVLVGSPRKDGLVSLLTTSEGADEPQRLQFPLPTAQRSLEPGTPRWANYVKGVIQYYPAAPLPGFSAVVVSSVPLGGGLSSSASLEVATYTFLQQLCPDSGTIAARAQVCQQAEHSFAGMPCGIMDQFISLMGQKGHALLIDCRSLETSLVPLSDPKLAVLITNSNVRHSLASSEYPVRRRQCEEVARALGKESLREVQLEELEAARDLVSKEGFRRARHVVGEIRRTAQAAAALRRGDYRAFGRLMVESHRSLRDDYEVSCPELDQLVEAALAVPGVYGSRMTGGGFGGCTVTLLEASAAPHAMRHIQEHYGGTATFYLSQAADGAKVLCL
Sequence of ATP-dependent DNA helicase Q1 (Homo sapiens) (P46063 whole entry, looked up): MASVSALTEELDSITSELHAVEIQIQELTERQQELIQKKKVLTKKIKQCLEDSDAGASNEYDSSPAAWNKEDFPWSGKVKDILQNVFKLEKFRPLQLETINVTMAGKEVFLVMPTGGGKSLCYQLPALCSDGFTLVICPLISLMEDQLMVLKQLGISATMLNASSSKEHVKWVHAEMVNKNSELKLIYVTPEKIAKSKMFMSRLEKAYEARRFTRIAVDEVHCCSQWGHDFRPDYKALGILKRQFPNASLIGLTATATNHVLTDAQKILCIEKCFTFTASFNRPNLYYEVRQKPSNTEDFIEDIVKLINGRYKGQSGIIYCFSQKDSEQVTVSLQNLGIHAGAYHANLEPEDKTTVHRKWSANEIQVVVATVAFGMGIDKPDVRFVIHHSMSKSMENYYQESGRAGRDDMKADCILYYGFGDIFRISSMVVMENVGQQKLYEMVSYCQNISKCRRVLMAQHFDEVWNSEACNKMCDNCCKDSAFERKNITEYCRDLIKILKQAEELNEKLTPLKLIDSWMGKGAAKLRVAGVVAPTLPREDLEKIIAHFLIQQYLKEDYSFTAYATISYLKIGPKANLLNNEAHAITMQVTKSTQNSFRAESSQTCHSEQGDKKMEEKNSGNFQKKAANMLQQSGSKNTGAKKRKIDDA
Sequence of Voltage-gated inwardly rectifying potassium channel KCNH2 (Homo sapiens) (Q12809 whole entry, looked up): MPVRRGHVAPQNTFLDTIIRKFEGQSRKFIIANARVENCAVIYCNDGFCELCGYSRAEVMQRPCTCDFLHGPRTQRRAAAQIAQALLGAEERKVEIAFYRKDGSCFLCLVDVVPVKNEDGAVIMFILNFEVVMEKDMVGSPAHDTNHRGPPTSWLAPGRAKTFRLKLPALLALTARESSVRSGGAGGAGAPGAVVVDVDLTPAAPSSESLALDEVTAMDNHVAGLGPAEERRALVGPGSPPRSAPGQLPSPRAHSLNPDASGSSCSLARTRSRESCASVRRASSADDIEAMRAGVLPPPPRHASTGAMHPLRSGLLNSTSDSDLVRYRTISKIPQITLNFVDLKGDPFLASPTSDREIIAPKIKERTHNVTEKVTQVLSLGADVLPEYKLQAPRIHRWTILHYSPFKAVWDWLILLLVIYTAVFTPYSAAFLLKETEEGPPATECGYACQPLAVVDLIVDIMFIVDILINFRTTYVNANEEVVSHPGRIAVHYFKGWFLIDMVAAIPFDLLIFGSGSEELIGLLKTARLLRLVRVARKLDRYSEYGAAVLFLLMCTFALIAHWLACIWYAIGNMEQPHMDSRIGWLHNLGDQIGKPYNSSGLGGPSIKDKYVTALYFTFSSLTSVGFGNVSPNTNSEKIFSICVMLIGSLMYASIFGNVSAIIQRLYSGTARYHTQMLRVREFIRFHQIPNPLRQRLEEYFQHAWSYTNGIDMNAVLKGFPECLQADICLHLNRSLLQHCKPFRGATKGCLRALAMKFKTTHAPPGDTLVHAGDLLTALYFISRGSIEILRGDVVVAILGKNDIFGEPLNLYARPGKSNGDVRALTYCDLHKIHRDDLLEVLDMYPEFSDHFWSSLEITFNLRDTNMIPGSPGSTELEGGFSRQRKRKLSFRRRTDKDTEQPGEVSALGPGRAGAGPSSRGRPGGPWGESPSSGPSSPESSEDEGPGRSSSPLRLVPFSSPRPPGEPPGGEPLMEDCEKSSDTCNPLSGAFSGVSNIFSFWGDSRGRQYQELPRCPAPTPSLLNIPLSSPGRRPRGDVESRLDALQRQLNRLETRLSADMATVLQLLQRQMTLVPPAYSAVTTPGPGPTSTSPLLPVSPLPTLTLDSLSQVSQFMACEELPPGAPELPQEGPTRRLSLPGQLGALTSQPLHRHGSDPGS
Sequence of M-phase phosphoprotein 8 (Homo sapiens) (Q99549 whole entry, looked up): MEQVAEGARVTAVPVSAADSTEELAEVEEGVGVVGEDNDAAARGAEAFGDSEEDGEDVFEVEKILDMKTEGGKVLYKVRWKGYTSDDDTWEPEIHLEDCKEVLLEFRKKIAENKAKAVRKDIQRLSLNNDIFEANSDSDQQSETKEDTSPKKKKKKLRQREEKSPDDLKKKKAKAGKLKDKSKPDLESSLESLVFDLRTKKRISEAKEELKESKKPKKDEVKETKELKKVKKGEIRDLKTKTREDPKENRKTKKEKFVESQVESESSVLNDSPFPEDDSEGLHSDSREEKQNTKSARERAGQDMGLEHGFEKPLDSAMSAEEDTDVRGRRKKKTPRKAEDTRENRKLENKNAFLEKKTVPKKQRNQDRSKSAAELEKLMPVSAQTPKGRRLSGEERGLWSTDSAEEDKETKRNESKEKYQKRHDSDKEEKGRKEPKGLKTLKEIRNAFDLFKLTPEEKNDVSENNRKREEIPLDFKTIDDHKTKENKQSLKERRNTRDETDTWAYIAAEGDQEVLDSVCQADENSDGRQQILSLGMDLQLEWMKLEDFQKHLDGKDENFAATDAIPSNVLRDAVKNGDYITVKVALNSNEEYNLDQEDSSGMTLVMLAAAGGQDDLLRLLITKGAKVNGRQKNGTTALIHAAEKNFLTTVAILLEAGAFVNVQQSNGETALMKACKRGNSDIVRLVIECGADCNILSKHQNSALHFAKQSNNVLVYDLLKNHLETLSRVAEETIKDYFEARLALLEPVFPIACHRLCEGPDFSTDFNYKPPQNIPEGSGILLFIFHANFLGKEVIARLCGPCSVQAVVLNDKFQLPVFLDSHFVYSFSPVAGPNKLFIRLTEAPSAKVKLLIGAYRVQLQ
Sequence of Thyrotropin-releasing hormone receptor (Homo sapiens) (P34981 whole entry, looked up): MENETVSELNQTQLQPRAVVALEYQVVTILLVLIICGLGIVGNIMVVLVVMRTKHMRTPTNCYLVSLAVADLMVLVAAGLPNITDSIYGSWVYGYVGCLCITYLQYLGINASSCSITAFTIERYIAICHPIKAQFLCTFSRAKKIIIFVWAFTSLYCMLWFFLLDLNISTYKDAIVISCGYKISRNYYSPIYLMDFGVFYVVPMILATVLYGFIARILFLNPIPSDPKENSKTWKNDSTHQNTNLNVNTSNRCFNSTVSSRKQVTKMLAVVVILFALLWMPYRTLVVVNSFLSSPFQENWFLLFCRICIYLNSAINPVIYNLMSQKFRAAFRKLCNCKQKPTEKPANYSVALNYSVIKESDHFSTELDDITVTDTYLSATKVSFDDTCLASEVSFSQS
Sequence of Transient receptor potential cation channel subfamily V member 1 (Homo sapiens) (Q8NER1 whole entry, looked up): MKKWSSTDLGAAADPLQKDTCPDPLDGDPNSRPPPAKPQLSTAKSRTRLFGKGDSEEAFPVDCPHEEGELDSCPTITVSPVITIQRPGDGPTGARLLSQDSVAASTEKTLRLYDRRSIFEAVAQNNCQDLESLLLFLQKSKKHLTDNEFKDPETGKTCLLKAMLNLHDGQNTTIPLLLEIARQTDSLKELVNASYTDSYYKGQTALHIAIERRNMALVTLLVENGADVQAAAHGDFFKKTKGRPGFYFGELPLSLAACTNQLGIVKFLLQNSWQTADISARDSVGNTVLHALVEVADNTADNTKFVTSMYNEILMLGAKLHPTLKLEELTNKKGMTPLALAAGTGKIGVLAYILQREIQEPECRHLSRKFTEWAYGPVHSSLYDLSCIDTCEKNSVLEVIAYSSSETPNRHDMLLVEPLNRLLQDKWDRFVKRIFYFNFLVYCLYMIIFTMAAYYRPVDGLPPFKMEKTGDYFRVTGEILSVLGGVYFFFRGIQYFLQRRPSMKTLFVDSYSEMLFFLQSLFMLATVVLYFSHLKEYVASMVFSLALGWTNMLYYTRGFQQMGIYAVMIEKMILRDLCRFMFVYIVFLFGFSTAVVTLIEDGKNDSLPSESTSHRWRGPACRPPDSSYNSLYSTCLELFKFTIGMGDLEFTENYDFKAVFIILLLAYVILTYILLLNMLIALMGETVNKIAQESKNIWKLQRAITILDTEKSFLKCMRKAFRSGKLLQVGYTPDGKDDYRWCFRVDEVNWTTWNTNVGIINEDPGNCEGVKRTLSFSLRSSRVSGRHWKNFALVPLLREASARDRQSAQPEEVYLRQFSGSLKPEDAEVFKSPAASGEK
Sequence of Ferritin light chain (Equus caballus) (P02791 2-175 limits assumed): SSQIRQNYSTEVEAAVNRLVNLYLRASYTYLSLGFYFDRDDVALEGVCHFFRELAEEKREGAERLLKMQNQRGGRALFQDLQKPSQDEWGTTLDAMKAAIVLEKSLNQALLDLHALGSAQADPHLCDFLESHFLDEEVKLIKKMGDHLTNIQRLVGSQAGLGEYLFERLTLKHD
Sequence of DNA repair nuclease/redox regulator APEX1 (Homo sapiens) (P27695 whole entry, looked up): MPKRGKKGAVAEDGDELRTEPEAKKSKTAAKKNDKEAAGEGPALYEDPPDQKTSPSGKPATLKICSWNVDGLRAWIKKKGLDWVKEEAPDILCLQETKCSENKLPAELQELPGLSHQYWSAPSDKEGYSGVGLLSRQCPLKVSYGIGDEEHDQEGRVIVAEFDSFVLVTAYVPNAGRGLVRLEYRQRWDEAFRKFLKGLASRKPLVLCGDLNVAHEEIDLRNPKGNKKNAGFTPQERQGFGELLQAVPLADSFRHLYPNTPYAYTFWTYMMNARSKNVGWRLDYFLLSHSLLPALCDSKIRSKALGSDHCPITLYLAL

Regarding `CCCC1O[C@@H]2C[C@H]3[C@@H]4CCC5=CC(=O)C=C[C@]5(C)C4[C@@H](O)C[C@]3(C)[C@]2(C(=O)CO)O1` (some centres undefined), the activity change, negative = inhibition in [1] is 0.423% (inactive). The max response in experiment [1] (setting [25]) is -19.9%; in [1] (setting [26]) it was -19.5%. Moreover, the call in experiment [2], in experiment [3], in experiment [4], in experiment [12], in experiment [13] and in experiment [14] was inactive. Besides, the result in experiment [18], in experiment [20] and in [21] was inactive. Moreover, the Potency in experiment [5] is 2.24 µM (active); in experiment [6] it was 3.16 µM (active); in experiment [7], 2.51 µM (active); in experiment [8], 11.2 µM (active); in experiment [9], 5.01 µM (active); in experiment [10] it was 2.51 µM (active). Besides, the values for the Potency in [11], in experiment [15] and in [16] were 5.01 µM (active), 2.94 µM (active) and 10.4 µM (active), respectively. For the same molecule, the Potency entry in experiment [17] and in [22] was “inactive” throughout. In addition, the activation in [19] was 2.06% (inactive).
On to `C[C@@H](Oc1ccc(Oc2cnc3ccc(Cl)cc3n2)cc1)C(=O)O`, for which the activity change, negative = inhibition in [1] was -0.184% (inactive). The figures for the max response in experiment [1] (setting [25]) and in [1] (setting [26]) were -7.54% and -6.55%, respectively. Moreover, the result in [3], in experiment [4], in experiment [13], in experiment [23], in [18] and in experiment [24] was inactive. The molecule was classed as inactive in experiment [20]. Moreover, the Potency result in experiment [7], in experiment [8], in experiment [9], in experiment [10], in [11] and in experiment [15] was “inactive” throughout. Also, the Potency result in experiment [16], in experiment [17] and in experiment [22] was “inactive” throughout. The activation in [19] was -0.0625% (inactive).
